Measured values from PubChem BioAssay (EPA / NIEHS).
More than one record can exist for a structure, and the calls need not agree. The source made the active and inactive calls. Rule for the calls: active = hit-call score of the fitted dose curve at least 0.9, where 1 is the maximum; inactive = score below 0.9.

Columns and labels:
[1] = ATG_GLI_CIS: Attagene CIS-FACTORIAL HepG2 Assay for human Zinc Finger Protein GLI1 (AID 2282945); settings: HepG2, Attagene cis-factorial reporter mRNA, GLI element; actives raise or lower the signal
Outline: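 Bidirectional curve fits relative to DMSO, using reporter mRNA levels from RT-PCR plus capillary electrophoresis. Cells were HepG2 transiently carrying cis-regulated reporter constructs, harvested 24 h after dosing.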

[2] = ATG_GRE_CIS: Attagene CIS-FACTORIAL HepG2 Assay for human Glucocorticoid Response Elements (GRE) (AID 2282947); settings: HepG2 GRE cis-reporter, Attagene multiplex mRNA; actives raise or lower the signal
Outline: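 Multiplexed cis-reporter mRNA induction, HepG2, 24 h post-dose. RT-PCR, FAM-labelled, HpaI-digested amplicons by CE. Bidirectional fit vs DMSO.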

[3] = ATG_ISRE_CIS: Attagene CIS-FACTORIAL HepG2 Assay for human Interferon Regulatory Factor 1 (IRF1) binding to an Interferon-Stimulated Response Element (ISRE) (AID 2282948); settings: HepG2 ISRE cis-reporter (Attagene), mRNA transcription readout; actives raise or lower the signal
Outline: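 Uses HepG2 liver cells transfected with cis-regulated reporters and measures mRNA 24 h post-dosing through RT-PCR, primer-extension labelling and capillary electrophoresis, with DMSO as negative control.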

[4] = ATG_M_32_CIS: Attagene CIS-FACTORIAL HepG2 Assay for M32 Transcription Factor (Internal Marker) (AID 2282949); settings: HepG2 Attagene cis-factorial M32 reporter, mRNA; actives raise or lower the signal;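 note: background control marker of the multiplexed CIS panel rather than a real target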
Outline: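 Using DMSO as baseline, bidirectional curve fits were applied to reporter mRNA signals. These came from transiently transfected HepG2 cells exposed for 24 h, with RNA analysed by RT-PCR, FAM primer extension, HpaI digestion and CE.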

[5] = molecular target: Hypoxia-inducible factor 1-alpha (Homo sapiens) (UniProt Q16665); test: ATG_HIF1a_CIS: Attagene CIS-FACTORIAL HepG2 Assay for human Hypoxia Inducible Factor 1 (HIF1A) (AID 2282951); settings: HepG2 Attagene cis-factorial HIF1a reporter transcription; actives raise or lower the signal
Outline: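 Fluorescence intensity of capillary-separated, 6-FAM-labelled reporter amplicons gives mRNA induction in HepG2 cells carrying transfected cis-promoter reporter units; cells exposed 24 h, responses fitted up or down from DMSO.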

[6] = molecular target: Heat shock factor protein 1 (Homo sapiens) (UniProt Q00613); test: ATG_HSE_CIS: Attagene CIS-FACTORIAL HepG2 Assay for human Heat Shock Transcription Factor 1 (HSE) (AID 2282953); settings: HepG2 HSE cis-reporter, Attagene RNA transcription; actives raise or lower the signal
Outline: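 Liver-derived HepG2 cells carry transiently introduced multiple reporter units governed by cis promoters. Reporter RNA measured 24 h post-dose through reverse transcription, PCR amplification, fluorescent labelling and capillary electrophoresis, normalised to DMSO.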

[7] = ATG_MRE_CIS: Attagene CIS-FACTORIAL HepG2 Assay for human Metal Responsive Element (MRE) (AID 2282954); settings: HepG2 MRE cis-reporter transcription, Attagene multiplex; actives raise or lower the signal
Outline: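 Multiplexed cis-reporter assay in human HepG2 liver cells, 24 h incubation with test chemical. Reporter transcripts measured by RT-PCR and capillary electrophoresis; values from bidirectional curve fitting versus DMSO.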

[8] = ATG_PBREM_CIS: Attagene CIS-FACTORIAL HepG2 Assay for human Phenobarbital-responsive Enhancer Module (PBREM) (AID 2282955); settings: HepG2 PBREM cis-reporter, Attagene multiplexed transcription; actives raise or lower the signal
Outline: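 Cells were transfected with cis-element reporter units and treated for 24 h, after which RNA was extracted and reporter transcripts measured by RT-PCR and capillary electrophoresis.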

[9] = molecular target: Paired box protein Pax-6 (Homo sapiens) (UniProt P26367); test: ATG_Pax6_CIS: Attagene CIS-FACTORIAL HepG2 Assay for human Paired Box 6 (PAX6) (AID 2282956); settings: HepG2 CIS-FACTORIAL PAX6 reporter transcription, RNA readout; actives raise or lower the signal
Outline: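 DMSO-referenced bidirectional fits of reporter mRNA fluorescence; HepG2 with transient cis-promoter MRTUs, 24 h post-dose, RT-PCR plus capillary electrophoresis detection.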

[10] = ATG_PXRE_CIS: Attagene CIS-FACTORIAL HepG2 Assay for human Pregnane X Receptor Element (PXRE) (AID 2282957); settings: HepG2 Attagene CIS-FACTORIAL PXRE reporter, mRNA; actives raise or lower the signal
Outline: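 Bidirectional activity, baselined to DMSO, derived from reporter mRNA fluorescence (RT-PCR plus capillary electrophoresis) in HepG2 cells bearing cis-promoter reporter units, 24 h exposure.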

[11] = ATG_Sox_CIS: Attagene CIS-FACTORIAL HepG2 Assay for human SRY-box transcription factor (SOX) (AID 2282960); settings: HepG2 Attagene cis-factorial SOX reporter, mRNA; actives raise or lower the signal
Outline: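 Measures mRNA induction of a SOX1-associated reporter in HepG2 after 24 h dosing. Fluorescently labelled RT-PCR fragments are separated by capillary electrophoresis, and gain or loss relative to DMSO control is fitted.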

[12] = molecular target: Transcription factor Sp1 (Homo sapiens) (UniProt P08047); test: ATG_Sp1_CIS: Attagene CIS-FACTORIAL HepG2 Assay for human Specificity Protein 1 (Sp1) (AID 2282961); settings: HepG2 Sp1 cis-reporter transcription, actives raise or lower the signal
Outline: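 Cells: HepG2, transiently transfected with cis-regulated multiplexed reporters. Exposure: 24 h. Detection: reporter transcripts amplified, fluorescently labeled, restriction-digested and sized by capillary electrophoresis. Analysis: bidirectional fit relative to DMSO.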

[13] = ATG_SREBP_CIS: Attagene CIS-FACTORIAL HepG2 Assay for human Sterol Regulatory Element Binding (SREBP) (AID 2282962); settings: HepG2 Attagene cis-factorial SREBP reporter, mRNA; actives raise or lower the signal
Outline: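 In this cis-format assay, HepG2 liver cells express reporters controlled by promoter elements responsive to native transcription factors. Exposure lasts 24 h; reporter mRNA fluorescence from capillary electrophoresis gives the signal, fitted bidirectionally against DMSO.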

[14] = ATG_TA_CIS: Attagene CIS-FACTORIAL HepG2 Assay for human TA Basal Promoter (AID 2282964); settings: HepG2 Attagene CIS-factorial TA basal promoter reporter; actives raise or lower the signal
Outline: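 Background internal-marker endpoint from a 52-component HepG2 cis-reporter panel. Cells treated 24 h; reporter transcripts quantified via RT-PCR and CE fluorescence against DMSO baseline.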

[15] = molecular target: Hepatocyte nuclear factor 6 (Homo sapiens) (UniProt Q9UBC0); test: ATG_HNF6_CIS: Attagene CIS-FACTORIAL HepG2 Assay for human Hepatocyte Nuclear Factor 6 (HNF6) (AID 2282952); settings: HepG2 Attagene cis-factorial HNF6 reporter transcription; actives raise or lower the signal
Outline: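 Twenty-four-hour chemical treatment of reporter-transfected HepG2 cells precedes RNA isolation, DNase-treated reverse transcription and PCR of reporter sequences. Labelled fragments are sized by capillary electrophoresis and fitted bidirectionally versus DMSO.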

[16] = ATG_RORE_CIS: Attagene CIS-FACTORIAL HepG2 Assay for human RAR-related Orphan Receptor Element (RORE) (AID 2282959); settings: HepG2 Attagene cis-factorial RORE reporter, mRNA; actives raise or lower the signal
Outline: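 Endogenous factor activity at a cis response element is read as reporter transcript levels in HepG2 cells, 24 h post-dose. Transcripts are quantified by RT-PCR with capillary electrophoresis, and data fitted in both directions against DMSO.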

[17] = molecular target: Signal transducer and activator of transcription 3 (Homo sapiens) (UniProt P40763); test: ATG_STAT3_CIS: Attagene CIS-FACTORIAL HepG2 Assay for human Signal Transducer and Activator of Transcription 3 (STAT3) (AID 2282963); settings: HepG2, Attagene cis-factorial STAT3 reporter transcription; actives raise or lower the signal
Outline: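 Cis-factorial format: endogenous transcription factors in HepG2 drive transfected reporter units. After 24 h treatment, reporter RNA was reverse-transcribed, amplified, FAM-labelled and HpaI-digested before CE analysis; activity scored in both directions against DMSO.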

[18] = ATG_M_06_CIS: Attagene CIS-FACTORIAL HepG2 Assay for M06 Transcription Factor (Internal Marker) (AID 2282950); settings: HepG2 Attagene CIS-FACTORIAL M06 internal marker reporter; actives raise or lower the signal
Outline: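 Cells (HepG2, transiently carrying cis-driven reporter units) receive chemical for 24 h before RNA isolation. Reporter cDNA is PCR-amplified, FAM-labelled by primer extension, HpaI-digested and sized on a capillary analyser.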

[19] = ATG_PPRE_CIS: Attagene CIS-FACTORIAL HepG2 Assay for human Peroxisome Proliferator-activated Response Element (PPRE) (AID 2282958); settings: HepG2 PPRE cis-element reporter, Attagene transcription factor profiling; actives raise or lower the signal
Outline: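 In this cell-based multiplex, a PPRE cis element drives a reporter sequence in transiently transfected HepG2 cells. Following 24 h treatment, labeled cDNA amplicons are sized and quantified by capillary electrophoresis, with DMSO defining baseline.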

Measured: AC50

Chain of Hepatocyte nuclear factor 6 (Homo sapiens) (Q9UBC0 whole entry, looked up, the tested form may be a part): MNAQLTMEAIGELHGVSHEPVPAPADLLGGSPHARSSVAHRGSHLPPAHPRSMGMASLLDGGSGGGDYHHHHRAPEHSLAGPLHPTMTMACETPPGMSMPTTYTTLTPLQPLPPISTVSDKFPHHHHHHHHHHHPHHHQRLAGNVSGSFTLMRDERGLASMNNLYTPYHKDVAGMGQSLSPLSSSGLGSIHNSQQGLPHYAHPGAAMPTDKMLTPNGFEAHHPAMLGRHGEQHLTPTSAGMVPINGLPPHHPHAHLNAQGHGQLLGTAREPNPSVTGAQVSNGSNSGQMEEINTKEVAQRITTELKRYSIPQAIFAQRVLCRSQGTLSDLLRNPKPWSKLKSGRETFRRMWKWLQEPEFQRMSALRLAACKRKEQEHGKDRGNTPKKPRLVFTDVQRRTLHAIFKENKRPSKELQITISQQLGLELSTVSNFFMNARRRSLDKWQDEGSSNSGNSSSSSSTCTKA
Chain of Hypoxia-inducible factor 1-alpha (Homo sapiens) (Q16665 whole entry, looked up): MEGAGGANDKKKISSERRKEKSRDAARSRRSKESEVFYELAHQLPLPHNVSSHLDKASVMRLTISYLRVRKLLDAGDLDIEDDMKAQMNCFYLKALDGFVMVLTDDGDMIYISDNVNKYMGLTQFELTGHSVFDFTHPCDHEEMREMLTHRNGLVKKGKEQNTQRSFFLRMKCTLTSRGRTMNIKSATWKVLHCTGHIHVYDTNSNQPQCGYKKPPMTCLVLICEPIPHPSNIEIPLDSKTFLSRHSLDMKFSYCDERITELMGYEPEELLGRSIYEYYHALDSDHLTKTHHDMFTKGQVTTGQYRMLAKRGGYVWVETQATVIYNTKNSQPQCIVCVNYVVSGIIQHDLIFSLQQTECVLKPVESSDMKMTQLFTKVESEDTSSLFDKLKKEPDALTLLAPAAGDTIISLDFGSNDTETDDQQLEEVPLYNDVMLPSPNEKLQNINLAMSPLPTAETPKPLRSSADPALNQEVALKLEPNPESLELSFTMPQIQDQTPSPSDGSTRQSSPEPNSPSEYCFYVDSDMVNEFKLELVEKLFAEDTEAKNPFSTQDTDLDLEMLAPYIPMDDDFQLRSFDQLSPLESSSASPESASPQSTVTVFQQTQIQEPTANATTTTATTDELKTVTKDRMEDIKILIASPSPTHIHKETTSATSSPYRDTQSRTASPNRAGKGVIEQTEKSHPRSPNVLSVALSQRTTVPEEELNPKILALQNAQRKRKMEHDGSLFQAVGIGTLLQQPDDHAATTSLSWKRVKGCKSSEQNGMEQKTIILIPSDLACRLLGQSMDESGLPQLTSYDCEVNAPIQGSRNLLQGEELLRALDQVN
Chain of Paired box protein Pax-6 (Homo sapiens) (P26367 whole entry, looked up): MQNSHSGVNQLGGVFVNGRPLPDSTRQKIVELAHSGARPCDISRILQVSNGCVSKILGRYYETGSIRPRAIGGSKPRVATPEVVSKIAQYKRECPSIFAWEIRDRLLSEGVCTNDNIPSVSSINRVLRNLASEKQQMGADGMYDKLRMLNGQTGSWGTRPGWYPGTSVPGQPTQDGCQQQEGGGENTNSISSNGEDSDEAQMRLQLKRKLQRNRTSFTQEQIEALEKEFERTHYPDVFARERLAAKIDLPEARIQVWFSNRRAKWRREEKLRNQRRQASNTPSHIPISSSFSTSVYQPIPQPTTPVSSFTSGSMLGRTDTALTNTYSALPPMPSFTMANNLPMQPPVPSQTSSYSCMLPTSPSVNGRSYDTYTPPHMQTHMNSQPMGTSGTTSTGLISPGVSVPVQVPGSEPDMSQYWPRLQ
Chain of Signal transducer and activator of transcription 3 (Homo sapiens) (P40763 whole entry, looked up): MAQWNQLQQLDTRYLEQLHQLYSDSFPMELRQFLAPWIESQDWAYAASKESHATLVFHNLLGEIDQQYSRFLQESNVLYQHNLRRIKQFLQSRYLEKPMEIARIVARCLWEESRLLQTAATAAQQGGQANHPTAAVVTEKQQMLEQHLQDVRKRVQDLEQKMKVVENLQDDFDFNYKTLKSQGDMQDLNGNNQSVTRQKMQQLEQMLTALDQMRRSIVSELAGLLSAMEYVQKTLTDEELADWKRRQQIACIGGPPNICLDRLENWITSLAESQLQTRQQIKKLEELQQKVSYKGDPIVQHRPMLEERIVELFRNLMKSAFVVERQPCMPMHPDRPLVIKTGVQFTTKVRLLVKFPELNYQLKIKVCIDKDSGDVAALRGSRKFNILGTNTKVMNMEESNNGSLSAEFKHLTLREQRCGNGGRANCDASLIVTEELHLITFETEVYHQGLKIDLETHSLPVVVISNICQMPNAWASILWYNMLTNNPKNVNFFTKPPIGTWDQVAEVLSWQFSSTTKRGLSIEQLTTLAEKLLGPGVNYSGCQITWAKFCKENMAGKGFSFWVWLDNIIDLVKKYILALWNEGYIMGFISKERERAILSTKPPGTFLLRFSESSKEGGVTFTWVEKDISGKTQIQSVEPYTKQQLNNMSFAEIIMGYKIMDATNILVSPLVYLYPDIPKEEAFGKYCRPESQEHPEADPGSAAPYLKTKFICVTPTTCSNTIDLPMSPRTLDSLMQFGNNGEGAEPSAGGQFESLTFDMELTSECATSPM
Chain of Heat shock factor protein 1 (Homo sapiens) (Q00613 whole entry, looked up): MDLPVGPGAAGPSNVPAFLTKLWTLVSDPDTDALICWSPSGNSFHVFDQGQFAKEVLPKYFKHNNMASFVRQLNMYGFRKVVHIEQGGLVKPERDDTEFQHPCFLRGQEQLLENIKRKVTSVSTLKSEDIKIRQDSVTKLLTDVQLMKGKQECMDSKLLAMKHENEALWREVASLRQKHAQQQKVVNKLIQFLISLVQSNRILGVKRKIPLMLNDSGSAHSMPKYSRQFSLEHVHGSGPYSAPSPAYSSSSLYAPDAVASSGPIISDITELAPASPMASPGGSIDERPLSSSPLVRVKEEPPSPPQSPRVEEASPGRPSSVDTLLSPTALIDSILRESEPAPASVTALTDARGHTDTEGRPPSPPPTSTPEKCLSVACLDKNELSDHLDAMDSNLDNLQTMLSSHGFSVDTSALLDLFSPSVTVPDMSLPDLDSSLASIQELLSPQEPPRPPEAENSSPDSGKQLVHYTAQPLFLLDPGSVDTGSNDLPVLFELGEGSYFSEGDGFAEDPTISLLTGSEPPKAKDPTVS
Chain of Transcription factor Sp1 (Homo sapiens) (P08047 whole entry, looked up): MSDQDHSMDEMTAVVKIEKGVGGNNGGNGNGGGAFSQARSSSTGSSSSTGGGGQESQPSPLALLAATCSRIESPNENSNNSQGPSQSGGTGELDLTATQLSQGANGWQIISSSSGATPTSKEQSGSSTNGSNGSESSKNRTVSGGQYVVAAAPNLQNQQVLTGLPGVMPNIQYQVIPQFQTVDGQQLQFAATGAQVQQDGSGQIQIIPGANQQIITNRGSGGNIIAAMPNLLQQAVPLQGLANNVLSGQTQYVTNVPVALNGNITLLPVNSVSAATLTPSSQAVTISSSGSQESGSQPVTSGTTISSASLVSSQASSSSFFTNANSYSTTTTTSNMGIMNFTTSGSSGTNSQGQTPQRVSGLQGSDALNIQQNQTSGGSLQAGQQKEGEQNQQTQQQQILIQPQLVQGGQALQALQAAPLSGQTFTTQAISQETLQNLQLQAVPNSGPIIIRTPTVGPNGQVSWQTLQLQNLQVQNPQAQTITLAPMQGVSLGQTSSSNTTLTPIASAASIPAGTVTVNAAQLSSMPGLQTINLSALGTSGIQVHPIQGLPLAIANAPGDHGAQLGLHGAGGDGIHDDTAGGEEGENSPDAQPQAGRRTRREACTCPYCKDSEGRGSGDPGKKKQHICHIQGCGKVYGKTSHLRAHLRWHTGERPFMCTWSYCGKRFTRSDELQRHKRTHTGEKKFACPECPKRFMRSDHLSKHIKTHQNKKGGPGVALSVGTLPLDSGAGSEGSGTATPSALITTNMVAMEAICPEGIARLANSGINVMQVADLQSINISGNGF

Nc1ccc(N)c([N+](=O)[O-])c1
inactive: [1] | [2] | [3] | [4] | [5] | [6] | [7] | [8] | [9] | [10] | [11] | [12] | [13] | [14]
active: [6] 25.9 µM

O=C(OCc1ccccc1)c1ccccc1O
active: [10] 77.9 µM | [13] 128 µM
not listed: [8] | [11] | [18] | [19]
inactive: all other assays above

CCCCN(CCO)CCO
not listed: [14] | [15] | [17] | [18] | [19]
inactive: all other assays above

C=CCCCCCCCCC(=O)OCC
not listed: [2]
inactive: all other assays above

CCCCOCCOCCOCCO
not listed: [2] | [12]
inactive: all other assays above

CC(=O)Nc1cc(S(=O)(=O)O)cc2cc(S(=O)(=O)O)c(N=Nc3ccccc3)c(O)c12
not listed: [2]
inactive: all other assays above

C=COCC1CCC(COC=C)CC1 (stereo not given)
not listed: [6] | [14] | [17] | [18] | [19]
inactive: all other assays above

CC(=O)CCC(=O)O
active: [10] 63.8 µM
not listed: [6] | [12] | [18] | [19]
inactive: all other assays above

CCCC[N+](C)(CCCC)CCCC
not listed: [6] | [7] | [18]
inactive: all other assays above

COC(=O)c1cccc(C(=O)OC)c1
not listed: [2] | [14]
inactive: all other assays above

CCNC(=S)NCC
not listed: [2] | [12]
inactive: all other assays above

NC(N)=S
not listed: [6] | [7] | [16] | [18] | [19]
inactive: all other assays above

CNC(=C[N+](=O)[O-])NCCSCc1ccc(CN(C)C)o1
not listed: [5] | [6] | [15] | [17] | [18]
inactive: all other assays above

CCCCN(CCCC)CCCCCCN(CCCC)CCCC
not listed: [2] | [11]
inactive: all other assays above

O=C(C=Cc1ccccc1)OCCCc1ccccc1
active: [10] 19.9 µM
not listed: [7] | [12] | [17] | [18] | [19]
inactive: all other assays above

FC(F)(F)c1ccc(Cl)c(Cl)c1
active: [10] 27.9 µM
not listed: [8] | [11] | [14] | [18]
inactive: all other assays above
